Test results as given in PubChem BioAssay.
“And” between values parts separate entries of the source, which are not always exact repeats. Equal values may be shown once. Values without a mark were called inactive. The rule behind the calls is not given here.

Biological target: Lethal factor (Bacillus anthracis) (UniProt P15917)
Experiment: Lethal factor protease inhibitors, Bacillus anthracis, multiplex microsphere cleavage assay, validation set (AID 588461)
Conditions: flow cytometry, at 10 µM, hits give high values

Chain of Lethal factor (Bacillus anthracis) (P15917 whole entry, looked up): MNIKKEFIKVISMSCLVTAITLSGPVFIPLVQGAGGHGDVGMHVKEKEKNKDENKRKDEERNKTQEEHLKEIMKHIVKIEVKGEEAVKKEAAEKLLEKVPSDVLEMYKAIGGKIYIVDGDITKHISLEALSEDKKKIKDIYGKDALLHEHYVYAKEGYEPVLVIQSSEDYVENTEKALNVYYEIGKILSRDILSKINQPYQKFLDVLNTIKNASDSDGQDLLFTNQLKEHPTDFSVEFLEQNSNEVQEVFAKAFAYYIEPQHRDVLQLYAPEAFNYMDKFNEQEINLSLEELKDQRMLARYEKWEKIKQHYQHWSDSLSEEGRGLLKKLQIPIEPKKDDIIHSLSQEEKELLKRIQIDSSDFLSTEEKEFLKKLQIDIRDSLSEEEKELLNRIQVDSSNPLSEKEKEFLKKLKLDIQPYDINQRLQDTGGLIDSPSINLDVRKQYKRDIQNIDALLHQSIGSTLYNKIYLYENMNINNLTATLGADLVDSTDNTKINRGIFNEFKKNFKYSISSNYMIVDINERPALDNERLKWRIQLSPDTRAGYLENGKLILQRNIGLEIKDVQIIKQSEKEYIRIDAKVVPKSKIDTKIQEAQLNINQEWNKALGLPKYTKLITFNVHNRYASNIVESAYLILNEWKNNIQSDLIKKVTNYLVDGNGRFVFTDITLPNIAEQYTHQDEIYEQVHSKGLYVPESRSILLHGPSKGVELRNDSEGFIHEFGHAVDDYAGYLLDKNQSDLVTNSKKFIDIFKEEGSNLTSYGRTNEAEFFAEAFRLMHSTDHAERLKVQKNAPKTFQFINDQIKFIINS

Compound	inhibition
N/C(Cc1ccc(Cl)cc1Cl)=N\OC(=O)c1ccc(Br)o1	-7.4%
CC(C)OC(=O)CC1C(=O)NCCN1C(=S)NC(=O)c1ccccc1Cl (stereo not given)	-0.2%
Nc1nc(Cl)nc2c1ncn2[C@H]1C[C@H](O)[C@@H](CO)O1	-19.4%
COc1ccc(/C=C2\CC/C(=C\c3ccc(OC)c(OC)c3)C2=O)cc1OC	-5.9%
COc1ccc(CNCCC2(C(C)C)CCOC(C)(C)C2)cc1 (stereo not given)	-4%
CCCn1c(=O)c2[nH]c(C3CCCC3)nc2n(CCC)c1=O	-1.9%
Cn1c(=O)c(C(=O)NCCO)c(O)c2ccccc21	-2.2%
O=c1c(-c2ccccc2)c(O)c2cccc3c2n1CCC3	10.4%
COc1ccc(CCNC(=O)c2c(O)c3c([nH]c2=O)CCCC3)cc1	-14.2%
COc1cccc(CC(=O)NCC2COc3ccccc3O2)c1OC (stereo not given)	0.6%
CCN(CC)Cc1c[nH]c2c(C(=O)OC)cccc12	6.7%
CSCCC(NC(C)=O)C(=O)Oc1ccc2c3c(c(=O)oc2c1)CCCC3 (stereo not given)	-1.8%
Cn1c(=O)[nH]c2nnc(-c3ccc(Cl)c(Cl)c3)nc2c1=O	-4.1%
CC(C)OC(=O)CC1C(=O)NCCN1C(=S)NC(=O)c1cccs1 (stereo not given)	-5.8%
Cc1ccccc1-c1nn(-c2ccc(F)cc2F)cc1CNCCN(C)C	-2.9%
O=C(N/C(=C/C=C\c1ccccc1)C(=O)N1CCOCC1)c1ccc(Br)cc1	-3.6%
Cc1ccc(S(=O)(=O)NC(=O)Nc2cc(C)ccc2F)cc1	-4.1%
CCCCOc1ccc(OCCCN2CCOCC2)cc1	-4.8%
Nc1cccc2c1nnn2C1OC(CO)C(O)C(O)C1O (stereo not given)	3.5%
Cc1cccc2c(=O)n3c(nc12)CCCCC3	-10.4%

Compound	inhibition
CC[N+](C)(C)Cc1ccccc1Br	0.6%
CCCCOc1cc(C(=O)NCCN(CC)CC)c2ccccc2n1	-1.9% and 2.1%
COc1cc(C(=O)Nc2ccc(N(C)C)cc2)c([N+](=O)[O-])cc1OC	-19.3%
CCCC(=O)Nc1ccc(OCC(O)CNC(C)C)c(C(C)=O)c1 (stereo not given)	-26.9%
O=C(O)CCn1c(=S)n(CCC(=O)O)c2ccccc21	3.1%
NS(=O)(=O)c1cc2c(cc1Cl)NC(CSCc1ccccc1)=NS2(=O)=O	-2.3%
COc1ccc(CCNc2ncnc3c2[nH]c2cc(OC)c(OC)cc23)cc1OC	-0.7%
COc1ccc2nc(Nc3nc(CSc4ccc(C)cc4)cc(=O)[nH]3)nc(C)c2c1	2%
Cc1c(NC(=O)c2cccs2)cccc1[N+](=O)[O-]	5.7%
O=C(O)CCCCCNC(=O)Nc1ccc2c(c1)OCCO2	-10.1%
COc1ccc(C(=O)NCCC2=CCCCC2)cc1[N+](=O)[O-]	-4.6%
CC(C)CC(=O)N(Cc1ccc(F)cc1)C1CCS(=O)(=O)C1 (stereo not given)	-4%
Cn1cc(CN2CCC(C(=O)N3CCCCC3)CC2)c(-c2ccccc2F)n1	4.5%
CC(C)CN(C)Cc1c(C(=O)N2CCc3ccccc3C2)nc2ccc(Cl)cn12	1%
CCN(CC)CC(=O)Nc1c(C)cccc1C	-6.6% and -3.8%
COc1ccc(C2OC[C@H]3O[C@H](O)[C@H](NC(C)=O)[C@@H](O)[C@@H]3O2)cc1 (stereo not given in full)	-9.6%
COC(=O)[C@H]1[C@H]2C[C@@H]3c4[nH]c5cc(OC)ccc5c4CCN3C[C@H]2C[C@@H](OC(=O)c2ccc(N)cc2)[C@@H]1OC	-32.8%
N/C(=N\OC(=O)CCCOc1ccc(Cl)cc1Cl)c1ccccn1	-0.4%
COC(=O)C1=C(C)N(Cc2ccco2)C(=O)/C1=C\c1ccc([N+](=O)[O-])cc1	-3.7%
CCNC(=O)C(Cc1ccccc1)NC(=O)OCc1ccccc1 (stereo not given)	5.5%
